How the values were obtained:
[1] = target: High affinity nerve growth factor receptor (Homo sapiens) (UniProt P04629); settings: at 1 µM;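 further: each value is the mean percent inhibition of TRKA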
[2] = target: BDNF/NT-3 growth factors receptor (Homo sapiens) (UniProt Q16620); settings: at 0.1 µM
[3] = target: BDNF/NT-3 growth factors receptor (Homo sapiens) (UniProt Q16620); settings: at 1 µM
[4] = target: NT-3 growth factor receptor (Homo sapiens) (UniProt Q16288); settings: at 0.1 µM
[5] = target: NT-3 growth factor receptor (Homo sapiens) (UniProt Q16288); settings: at 1 µM
[6] = target: T1, Tyrosine-protein kinase TXK (Homo sapiens) (UniProt P42681); settings: at 0.1 µM
T1 sequence (whole entry): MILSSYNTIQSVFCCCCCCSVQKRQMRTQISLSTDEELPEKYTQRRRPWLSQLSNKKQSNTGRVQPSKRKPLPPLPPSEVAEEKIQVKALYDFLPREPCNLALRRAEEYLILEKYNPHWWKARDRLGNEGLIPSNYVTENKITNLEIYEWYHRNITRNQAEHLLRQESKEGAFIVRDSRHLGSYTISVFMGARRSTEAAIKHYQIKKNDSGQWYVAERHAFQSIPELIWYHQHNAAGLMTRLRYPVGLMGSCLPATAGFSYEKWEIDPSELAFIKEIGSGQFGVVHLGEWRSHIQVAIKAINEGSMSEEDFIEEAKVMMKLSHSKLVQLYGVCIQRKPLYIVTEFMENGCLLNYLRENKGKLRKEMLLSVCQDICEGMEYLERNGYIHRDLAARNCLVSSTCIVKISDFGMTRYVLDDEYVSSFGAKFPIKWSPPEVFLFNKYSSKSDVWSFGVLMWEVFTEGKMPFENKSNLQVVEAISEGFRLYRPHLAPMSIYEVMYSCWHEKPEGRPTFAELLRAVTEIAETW

[7] = target: T1, Tyrosine-protein kinase TXK (Homo sapiens); settings: at 1 µM
[8] = target: Non-receptor tyrosine-protein kinase TYK2 (Homo sapiens) (UniProt P29597); settings: at 0.1 µM;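 further: each value is a mean of the inhibition readings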
[9] = target: T2, Dual specificity protein kinase TTK (Homo sapiens) (UniProt P33981); settings: at 1 µM;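 further: reported figures are mean TTK inhibition at 1 µM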
T2 sequence (whole entry): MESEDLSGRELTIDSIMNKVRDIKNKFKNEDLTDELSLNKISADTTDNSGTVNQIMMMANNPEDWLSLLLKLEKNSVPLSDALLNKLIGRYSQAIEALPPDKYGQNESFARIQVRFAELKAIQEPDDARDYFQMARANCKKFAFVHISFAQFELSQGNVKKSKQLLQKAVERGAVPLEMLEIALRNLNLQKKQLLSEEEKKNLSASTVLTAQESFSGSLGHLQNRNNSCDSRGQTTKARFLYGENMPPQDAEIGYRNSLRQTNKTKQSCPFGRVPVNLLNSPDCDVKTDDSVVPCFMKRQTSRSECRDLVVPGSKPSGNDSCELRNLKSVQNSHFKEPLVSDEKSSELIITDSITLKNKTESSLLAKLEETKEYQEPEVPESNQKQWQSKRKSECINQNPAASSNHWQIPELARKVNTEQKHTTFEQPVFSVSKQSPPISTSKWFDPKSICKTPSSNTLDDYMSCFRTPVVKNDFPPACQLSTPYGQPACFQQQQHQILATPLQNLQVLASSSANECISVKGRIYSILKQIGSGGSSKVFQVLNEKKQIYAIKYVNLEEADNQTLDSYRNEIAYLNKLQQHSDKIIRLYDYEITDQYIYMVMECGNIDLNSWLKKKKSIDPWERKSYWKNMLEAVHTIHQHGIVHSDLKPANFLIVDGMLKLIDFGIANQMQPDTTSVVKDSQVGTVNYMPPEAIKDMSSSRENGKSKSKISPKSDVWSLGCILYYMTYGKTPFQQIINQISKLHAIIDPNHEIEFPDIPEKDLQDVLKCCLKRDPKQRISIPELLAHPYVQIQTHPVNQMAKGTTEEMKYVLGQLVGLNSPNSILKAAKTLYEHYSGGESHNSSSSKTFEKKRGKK

[10] = target: T3, Aurora kinase A (Homo sapiens) (UniProt O14965); settings: at 0.1 µM;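 further: each reported value is a mean percent inhibition of Aurora-A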
T3 sequence (whole entry): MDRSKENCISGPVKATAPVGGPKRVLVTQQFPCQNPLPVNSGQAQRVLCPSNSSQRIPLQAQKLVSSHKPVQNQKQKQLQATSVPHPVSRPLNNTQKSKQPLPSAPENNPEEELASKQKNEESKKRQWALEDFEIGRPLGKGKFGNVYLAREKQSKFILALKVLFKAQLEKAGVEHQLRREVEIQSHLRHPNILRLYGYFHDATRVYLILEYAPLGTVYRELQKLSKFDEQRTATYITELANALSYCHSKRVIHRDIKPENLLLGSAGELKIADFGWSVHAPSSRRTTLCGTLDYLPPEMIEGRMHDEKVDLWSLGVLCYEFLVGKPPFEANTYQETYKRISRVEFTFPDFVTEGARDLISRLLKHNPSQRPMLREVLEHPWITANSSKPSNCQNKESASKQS

Non-receptor tyrosine-protein kinase TYK2 (Homo sapiens), sequence (P29597 whole entry): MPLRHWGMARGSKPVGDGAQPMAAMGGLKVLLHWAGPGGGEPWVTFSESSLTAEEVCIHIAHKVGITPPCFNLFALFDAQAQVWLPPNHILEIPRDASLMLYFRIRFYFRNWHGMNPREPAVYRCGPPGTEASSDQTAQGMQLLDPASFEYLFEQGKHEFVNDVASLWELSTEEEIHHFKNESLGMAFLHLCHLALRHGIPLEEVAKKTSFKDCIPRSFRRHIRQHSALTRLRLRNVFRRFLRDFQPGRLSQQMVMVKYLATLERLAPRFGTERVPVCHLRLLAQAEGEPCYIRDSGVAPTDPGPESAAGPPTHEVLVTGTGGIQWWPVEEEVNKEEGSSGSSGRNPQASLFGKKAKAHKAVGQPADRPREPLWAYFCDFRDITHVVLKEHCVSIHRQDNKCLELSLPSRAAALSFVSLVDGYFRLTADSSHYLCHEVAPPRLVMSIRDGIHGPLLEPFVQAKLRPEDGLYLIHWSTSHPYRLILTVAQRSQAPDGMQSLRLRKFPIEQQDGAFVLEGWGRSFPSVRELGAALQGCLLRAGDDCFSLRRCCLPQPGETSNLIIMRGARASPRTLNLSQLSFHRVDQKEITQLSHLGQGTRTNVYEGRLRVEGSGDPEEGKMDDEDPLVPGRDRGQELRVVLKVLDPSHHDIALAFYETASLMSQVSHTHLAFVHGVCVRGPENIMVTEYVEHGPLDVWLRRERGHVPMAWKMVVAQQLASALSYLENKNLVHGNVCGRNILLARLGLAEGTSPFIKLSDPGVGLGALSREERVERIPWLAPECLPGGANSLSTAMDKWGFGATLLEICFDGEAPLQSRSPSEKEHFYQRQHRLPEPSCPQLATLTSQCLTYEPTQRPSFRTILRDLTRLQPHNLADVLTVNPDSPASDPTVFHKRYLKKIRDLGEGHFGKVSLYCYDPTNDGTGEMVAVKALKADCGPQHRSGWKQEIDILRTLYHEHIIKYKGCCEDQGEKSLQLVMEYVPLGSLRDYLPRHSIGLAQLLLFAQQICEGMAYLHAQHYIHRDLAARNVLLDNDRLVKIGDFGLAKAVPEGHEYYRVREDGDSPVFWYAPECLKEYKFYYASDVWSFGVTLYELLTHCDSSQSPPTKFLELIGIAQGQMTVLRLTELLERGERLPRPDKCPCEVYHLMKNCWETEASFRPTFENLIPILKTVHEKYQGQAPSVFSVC
NT-3 growth factor receptor (Homo sapiens), sequence (Q16288 32-839 limits assumed): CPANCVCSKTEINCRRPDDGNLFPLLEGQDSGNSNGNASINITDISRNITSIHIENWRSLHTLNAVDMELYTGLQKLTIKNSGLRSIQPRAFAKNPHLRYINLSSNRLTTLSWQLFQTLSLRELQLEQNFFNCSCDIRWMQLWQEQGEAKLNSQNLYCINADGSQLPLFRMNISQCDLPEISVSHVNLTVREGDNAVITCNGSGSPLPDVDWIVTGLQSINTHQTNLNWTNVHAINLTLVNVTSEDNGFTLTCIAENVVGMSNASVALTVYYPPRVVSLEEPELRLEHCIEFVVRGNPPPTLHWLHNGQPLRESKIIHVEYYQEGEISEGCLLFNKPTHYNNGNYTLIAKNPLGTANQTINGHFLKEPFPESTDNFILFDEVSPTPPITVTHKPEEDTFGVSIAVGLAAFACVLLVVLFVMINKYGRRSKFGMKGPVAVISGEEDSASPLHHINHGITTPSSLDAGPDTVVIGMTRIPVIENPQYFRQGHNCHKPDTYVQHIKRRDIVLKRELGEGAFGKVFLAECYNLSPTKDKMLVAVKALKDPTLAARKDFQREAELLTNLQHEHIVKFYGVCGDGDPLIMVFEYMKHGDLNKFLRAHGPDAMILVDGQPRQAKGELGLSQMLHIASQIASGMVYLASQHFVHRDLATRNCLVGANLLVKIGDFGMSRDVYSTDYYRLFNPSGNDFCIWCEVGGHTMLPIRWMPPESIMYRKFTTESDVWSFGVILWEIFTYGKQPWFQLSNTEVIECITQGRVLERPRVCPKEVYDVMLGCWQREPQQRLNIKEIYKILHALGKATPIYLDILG
High affinity nerve growth factor receptor (Homo sapiens), sequence (P04629 33-796 limits assumed): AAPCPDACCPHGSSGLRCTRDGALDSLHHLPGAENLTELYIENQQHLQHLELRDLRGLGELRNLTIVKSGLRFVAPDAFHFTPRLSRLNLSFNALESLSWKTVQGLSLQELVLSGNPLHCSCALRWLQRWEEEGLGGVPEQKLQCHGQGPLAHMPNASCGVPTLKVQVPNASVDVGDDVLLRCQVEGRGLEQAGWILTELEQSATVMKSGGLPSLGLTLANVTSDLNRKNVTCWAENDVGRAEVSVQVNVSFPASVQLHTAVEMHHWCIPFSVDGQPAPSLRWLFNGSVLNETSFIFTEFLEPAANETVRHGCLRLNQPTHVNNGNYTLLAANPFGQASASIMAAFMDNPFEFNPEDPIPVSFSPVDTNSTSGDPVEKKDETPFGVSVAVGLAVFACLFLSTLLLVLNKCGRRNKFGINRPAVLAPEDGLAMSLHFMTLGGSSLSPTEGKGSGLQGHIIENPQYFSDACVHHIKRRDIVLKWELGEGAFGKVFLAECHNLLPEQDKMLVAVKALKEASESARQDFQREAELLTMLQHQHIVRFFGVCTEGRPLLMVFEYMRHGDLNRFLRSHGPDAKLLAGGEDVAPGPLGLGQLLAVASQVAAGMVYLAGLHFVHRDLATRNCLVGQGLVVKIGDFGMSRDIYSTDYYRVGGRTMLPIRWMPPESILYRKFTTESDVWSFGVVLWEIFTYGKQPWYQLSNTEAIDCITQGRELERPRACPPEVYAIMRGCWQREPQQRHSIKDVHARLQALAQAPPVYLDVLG
BDNF/NT-3 growth factors receptor (Homo sapiens), sequence (Q16620 32-822 limits assumed): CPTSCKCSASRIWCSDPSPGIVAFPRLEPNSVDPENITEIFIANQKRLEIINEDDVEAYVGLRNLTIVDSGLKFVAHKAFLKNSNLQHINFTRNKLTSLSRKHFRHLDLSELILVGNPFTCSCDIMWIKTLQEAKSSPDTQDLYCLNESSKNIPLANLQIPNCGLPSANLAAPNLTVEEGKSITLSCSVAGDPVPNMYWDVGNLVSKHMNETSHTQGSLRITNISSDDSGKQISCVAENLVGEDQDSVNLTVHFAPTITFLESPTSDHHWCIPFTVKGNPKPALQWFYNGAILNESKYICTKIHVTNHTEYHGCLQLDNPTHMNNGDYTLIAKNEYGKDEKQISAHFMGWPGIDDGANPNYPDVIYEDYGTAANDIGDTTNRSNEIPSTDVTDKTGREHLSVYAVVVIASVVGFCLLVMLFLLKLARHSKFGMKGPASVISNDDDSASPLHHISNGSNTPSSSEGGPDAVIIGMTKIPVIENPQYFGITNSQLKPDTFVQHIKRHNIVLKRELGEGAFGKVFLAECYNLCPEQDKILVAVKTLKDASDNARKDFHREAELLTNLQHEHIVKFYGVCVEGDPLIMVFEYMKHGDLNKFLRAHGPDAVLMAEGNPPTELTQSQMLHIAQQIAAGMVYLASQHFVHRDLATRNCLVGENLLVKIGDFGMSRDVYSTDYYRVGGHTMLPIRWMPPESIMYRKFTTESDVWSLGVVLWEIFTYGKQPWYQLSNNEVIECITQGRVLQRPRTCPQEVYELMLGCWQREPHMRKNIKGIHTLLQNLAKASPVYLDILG

SMILES	inhibition [1] [%]	inhibition [2] [%]	inhibition [3] [%]	inhibition [4] [%]	inhibition [5] [%]	inhibition [6] [%]	inhibition [7] [%]	inhibition [8] [%]	inhibition [9] [%]	inhibition [10] [%]
COc1cc(N2CCN(C(C)C)CC2)ccc1Nc1nc(Nc2ccc(F)cc2C(N)=O)c2cc[nH]c2n1	4.26	-0.6	3.09	-0.87	-0.43	8.7	5.7	-1.63	85.6	2.91
COc1ccc(-c2nn3ncccc3c2-c2ccnc(Nc3ccc4c(c3)OCCO4)n2)cc1	20.2	1.61	18.7	-1.55	6.72	-0.79	3.19	-1.16	11.6	18.5
COC(=O)Nc1nc2ccc(S(=O)(=O)c3ccc(NC(=O)Nc4cc(C(F)(F)F)ccc4F)cc3)cc2[nH]1	2.05	0.88	3.21	1.98	3.91	2.55	4.65	-1.55	10.5	3.13
COc1cccc(-c2c[nH]c3c(N/N=C/c4ccncc4)ncnc23)c1	7.45	2.41	19.4	4.04	23.3	4.87	16.8	1.21	10.6	4.07
COc1cccc(-n2ncc3c(N/N=C/c4ccc(F)cc4)ncnc32)c1	4.65	3.34	4.5	3.31	6.74	4.3	8.25	-4.95	10.9	2.1
Nc1nc(-c2ccc(F)cc2)c(-c2ccc3ncccc3n2)s1	4.77	4.19	3.45	3.72	5.31	3.19	6	-2.9	7.77	4.14
Fc1ccc(-c2cc(-c3c[nH]nc3-c3ccccn3)ccn2)cc1	0.04	4.04	4.77	4.06	3.45	3.64	2.28	-1.71	9.65	3.15
COc1ccc2[nH]c3c4[nH]c5ccc(OC)cc5c4c4c(c3c2c1)C(=O)NC4=O	16.6	7.79	33.9	8.83	41.5	2.51	14.6	-2.11	34.6	7.28
COc1ccc(-c2cc(-c3c[nH]nc3-c3ccccn3)ccn2)cc1	3.12	3.7	3.9	3.2	5.62	1.77	3.18	-6.95	10.5	3.7
CCN1CCC(CC(=O)Nc2n[nH]c3nnc(-c4cccc(F)c4F)cc23)CC1	-2.79	0.47	0.8	0.17	0.31	-0.72	3.03	0.26	1.38	3.98
FC(F)(F)c1cccc(-c2nn3ncccc3c2-c2ccnc(Nc3ccc4c(c3)OCCO4)n2)c1	3.48	1.94	3.39	0.62	3.72	3.11	9	-2.27	14.6	2.64
COc1cc(Nc2nccc(Nc3ccc4c(C)n[nH]c4c3)n2)cc(OC)c1OC	64.1	4.63	41	-0.03	17.3	23.9	61.9	-1.55	8.41	10.2
CCn1c(-c2nonc2N)nc2ccccc21	2.11	1.05	-0.82	0.03	0.89	3.75	6.72	-1.66	7.51	2.42
O=S(=O)(CCNCc1ccc(-c2ccc3ncnc(Nc4ccc(OCc5cccc(F)c5)c(Cl)c4)c3c2)o1)c1ccccc1	1.84	3.5	5.72	3.32	5.45	-1.02	5.43	-1.8	9.69	6.02
CC1=C(C(=O)Nc2cc(Cl)c3[nH]ncc3c2)C(c2ccc(C(F)(F)F)cc2)CC(=O)N1 (stereo not given)	2.71	2.52	3.55	3.39	6.01	2.42	1.68	-1.59	5.07	3.11
CC(C)(CO)CNC(=O)c1ccc2c(c1)/C(=N/Nc1ccc(S(N)(=O)=O)cc1)C(=O)N2	15.6	3.35	31.2	6.89	41.5	-0.15	3.21	-1.38	79.2	11.9
Clc1ccc(-c2nn3ncccc3c2-c2ccnc(Nc3ccccc3)n2)cc1	6	2.34	3.72	1.69	2.21	3.54	14.9	0.28	4.5	0.9
